Assay results taken from PubChem BioAssay (NCATS).
Results filed as inconclusive are left out. Active and inactive are the calls of the source. Calls follow the shape of the dose curve; as a rule, active = well fitted curve in the direction sought with a large enough effect; inconclusive = small, poorly fitted or top-dose-only effect, or another doubt; inactive = no such curve, though single readings can be large; an effect the other way counts as inactive or inconclusive.

Experiment: qHTS of pediatric cancer cell lines to identify multiple opportunities for drug repurposing: Primary screen for DAOY cells (AID 1347090);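 also: plate controls were DMSO for no effect and bortezomib for full effect; nearly all actives have a fitted effect of over 55% in size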
Conditions: DAOY medulloblastoma viability, CellTiter-Glo luminescence, 48 h; series mostly up to 46 µM; activity change, negative = cytotoxic: at the top concentration
How it was run: (§1)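 Cell viability, CellTiter-Glo luminescence; 500-1,000 cells/well, 8- or 11-point titration, 48 h compound exposure at 37 degrees C, 5% CO2. Controls: DMSO neutral, bortezomib 2.3 µM final as positive.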

| SMILES | activity change, negative = cytotoxic |
| --- | --- |
| CCOc1ccc(C(=O)OCCN(CC)CC)cc1 | -0.38% (inactive) |
| CC(O)CCCCn1c(=O)c2c(ncn2C)n(C)c1=O (stereo not drawn) | -1.17% (inactive) |
| Cc1cccc(C)c1NC(=O)CC12CCCN1CCC2 | 5.55% (inactive) |
| O=C(c1ccccc1)C(O)c1ccccc1 (stereo not drawn) | 7.44% (inactive) |
| NS(=O)(=O)c1ccc(NC(=O)CCC(=O)O)cc1 | -0.192% (inactive) |
| CC[N+](CC)(CC(=O)Nc1c(C)cccc1C)Cc1ccccc1 | -1.61% (inactive) |
| C=CCOc1ccccc1OCC(O)CNC(C)C (stereo not drawn) | 10.6% (inactive) |
| C[N+]1(C)CCCC(OC(=O)C(O)(c2ccccc2)c2ccccc2)C1 (stereo not drawn) | 2.28% (inactive) |
| CCCCCCCCCCC(CO)CCCCCCCC (stereo not drawn) | 11.8% (inactive) |
| CC(=O)Nc1ccc(C(=O)O)cc1 | 2.67% (inactive) |
| COc1ccc(-c2cc(=O)c3c(O)cc(O[C@@H]4O[C@H](CO[C@@H]5O[C@@H](C)[C@H](O)[C@@H](O)[C@H]5O)[C@@H](O)[C@H](O)[C@H]4O)cc3o2)cc1O | 14.9% (inactive) |
| Cc1c(I)c(=O)n(-c2ccccc2)n1C | -1.09% (inactive) |
| OC[C@@H](O)[C@@H](O)[C@H](O)[C@H](O)CO | -11.6% (inactive) |
| CC(C)(C)NCC(O)COc1cccc2c1CCC(=O)N2 (stereo not drawn) | -4.1% (inactive) |
| CN/C(=C\[N+](=O)[O-])NCCSCc1csc(CN(C)C)n1 | -3.18% (inactive) |
| CC(=O)NCc1c(I)c(NC(C)=O)c(I)c(C(=O)O)c1I | 6.57% (inactive) |
| O=C(OOC(=O)c1ccccc1)c1ccccc1 | 5% (inactive) |
| O=C(O)CCCCC1CCSS1 (stereo not drawn) | 15.8% (inactive) |
| FC(F)(F)C(Cl)Br (stereo not drawn) | -4.14% (inactive) |

| SMILES | activity change, negative = cytotoxic |
| --- | --- |
| C[C@@H]1O[C@@H](OC[C@H]2O[C@@H](Oc3c(-c4ccc(O)c(O)c4)oc4cc(O)cc(O)c4c3=O)[C@H](O)[C@@H](O)[C@@H]2O)[C@H](O)[C@H](O)[C@H]1O | 3.66% (inactive) |
| CC(=O)Nc1cccc(O)c1 | -4.99% (inactive) |
| O=C1C(c2[nH]c3ccccc3c2O)=Nc2ccccc21 | 9.24% (inactive) |
| NCC1CCC(C(=O)Oc2ccc(CCC(=O)O)cc2)CC1 (stereo not drawn) | 11.6% (inactive) |
| CCCCCCCCCCCCCCCCCCO | -4.55% (inactive) |
| CC(C)=CCC[C@@](C)(O)[C@H]1CC=C(C)CC1 | 3.69% (inactive) |
| COc1ccccc1OC(=O)Oc1ccccc1OC | 15.2% (inactive) |
| N[C@@H](Cc1ccc(O)cc1)C(=O)O | 6.24% [at 9.22 µM] (inactive) |
| COC(=O)c1cccnc1 | 12.4% (inactive) |
| CC(CSC(=O)c1ccccc1)C(=O)N1C[C@@H](Sc2ccccc2)C[C@H]1C(=O)O (stereo partly drawn) | 0.0857% [at 16.1 µM] (inactive) |
| Cc1ccccc1N=Nc1ccc(N=Nc2c(O)ccc3ccccc23)c(C)c1 | -6.4% (inactive) |
| CN1C(C)(C)CCCC1(C)C | -9.23% (inactive) |
| CN1CCCN=C1COC(=O)C(O)(c1ccccc1)C1CCCCC1 (stereo not drawn) | 0.974% (inactive) |
| Cc1ccsc1C(=CCCN1CCC[C@@H](C(=O)O)C1)c1sccc1C | -1.72% (inactive) |
| CCc1nnc(NS(=O)(=O)c2ccc(N)cc2)s1 | -0.0194% (inactive) |
| O=C(O)[C@@H]1[C@H]2C[C@H]3c4[nH]c5ccccc5c4CCN3C[C@@H]2CC[C@@H]1O | 9.94% (inactive) |
| CCCCCCCC(=O)OCC(O)CO (stereo not drawn) | -5.05% (inactive) |
| O=C(O)c1ccc(OCCCOc2ccc(C(=O)O)cc2)cc1 | 4.34% (inactive) |
| NC(=O)NC1NC(=O)NC1=O (stereo not drawn) | 11.8% (inactive) |

Experiment: qHTS of pediatric cancer cell lines to identify multiple opportunities for drug repurposing: Primary screen for SJ-GBM2 cells (AID 1347091);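 also: plate controls were DMSO neutral control for no effect and bortezomib for full effect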
Conditions: SJ-GBM2 viability, CellTiter-Glo luminescence, 48 h; series mostly up to 46 µM; activity change, negative = cytotoxic: at the top concentration
How it was run: as §1

| SMILES | activity change, negative = cytotoxic |
| --- | --- |
| CCOc1ccc(C(=O)OCCN(CC)CC)cc1 | -1.94% (inactive) |
| CC(O)CCCCn1c(=O)c2c(ncn2C)n(C)c1=O (stereo not drawn) | 26.1% (inactive) |
| O=C(c1ccccc1)C(O)c1ccccc1 (stereo not drawn) | 6.91% (inactive) |
| NS(=O)(=O)c1ccc(NC(=O)CCC(=O)O)cc1 | 10.3% (inactive) |
| CC[N+](CC)(CC(=O)Nc1c(C)cccc1C)Cc1ccccc1 | 6.68% (inactive) |
| C=CCOc1ccccc1OCC(O)CNC(C)C (stereo not drawn) | 14.7% (inactive) |
| CCCCCCCCCCC(CO)CCCCCCCC (stereo not drawn) | 9.78% (inactive) |
| CC(=O)Nc1ccc(C(=O)O)cc1 | 32% (inactive) |
| OC[C@@H](O)[C@@H](O)[C@H](O)[C@H](O)CO | 12.9% (inactive) |
| CN/C(=C\[N+](=O)[O-])NCCSCc1csc(CN(C)C)n1 | 10.5% (inactive) |
| CC(=O)NCc1c(I)c(NC(C)=O)c(I)c(C(=O)O)c1I | 37.3% (inactive) |
| O=C(OOC(=O)c1ccccc1)c1ccccc1 | 14.4% (inactive) |
| O=C(O)CCCCC1CCSS1 (stereo not drawn) | 17.6% (inactive) |
| FC(F)(F)C(Cl)Br (stereo not drawn) | 10.2% (inactive) |
| CC(=O)Nc1cccc(O)c1 | 12.5% (inactive) |
| O=C1C(c2[nH]c3ccccc3c2O)=Nc2ccccc21 | 3.44% (inactive) |
| CCCCCCCCCCCCCCCCCCO | 7.63% (inactive) |
| CC(C)=CCC[C@@](C)(O)[C@H]1CC=C(C)CC1 | 13.2% (inactive) |
| COc1ccccc1OC(=O)Oc1ccccc1OC | -2.64% (inactive) |
| CC(CSC(=O)c1ccccc1)C(=O)N1C[C@@H](Sc2ccccc2)C[C@H]1C(=O)O (stereo partly drawn) | 21.2% [at 16.1 µM] (inactive) |
| Cc1ccccc1N=Nc1ccc(N=Nc2c(O)ccc3ccccc23)c(C)c1 | 21.7% (inactive) |
| Cc1ccsc1C(=CCCN1CCC[C@@H](C(=O)O)C1)c1sccc1C | -0.838% (inactive) |
| CCc1nnc(NS(=O)(=O)c2ccc(N)cc2)s1 | 15.4% (inactive) |
| O=C(O)[C@@H]1[C@H]2C[C@H]3c4[nH]c5ccccc5c4CCN3C[C@@H]2CC[C@@H]1O | -0.366% (inactive) |
| O=C(O)c1ccc(OCCCOc2ccc(C(=O)O)cc2)cc1 | 32.6% (inactive) |
